Consider 14 molecules from PubChem BioAssay (NCI).

Each structure is given as a SMILES string. The panel holds about 83,000 compounds, 20% with a hit somewhere; the sample as a whole holds those more often.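 Treatment: one concentration, 48 hours, 96-well format. Scoring: percent growth, with anything below 10 considered active.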 Values without a mark were called inactive. The source made the active and inactive calls.

In the assay the test system is HL-60(TB) leukemia. As to the kind of experiment: NCI-60 one-dose screen, 48 h (100 = growth as untreated, 0 = no growth, -100 = all killed). The conditions noted are these: 10 µM unless noted.
Turning to `COc1cc(Nc2cc(O)c3c(=O)cc(-c4ccccc4)oc3c2)cc(OC)c1`, the growth was -35.7% (active).
In the case of `O=C1C(=O)c2c(nc3ccc(Br)cn23)-c2ccccc21`, the growth was -58.2% (active).
`COc1cc(OC)c(/C=C/C(=O)c2c(O)cc(OC)c(C3CCN(C)CC3)c2OC)c(OC)c1`: the growth was -35.6% (active).
As for `O=C1Nc2ccc(Br)cc2C12CC(c1ccccc1)=NN2` (centres undefined), the growth was -4.96% (active).
Turning to `CCOc1cccc(/C=N\Nc2nc(=O)cc(C(=O)OC)s2)c1O`, the growth is 72.8%.
For the molecule `CCOc1ccc(N=C(C)Nc2ccc(OCC)cc2)cc1`, the growth was 76.4%.
The value for `CC1(C)Cc2c(Br)c(Br)c(Br)c(OCC(O)CN3CCN(c4ccccn4)CC3)c2O1` (centres undefined) was 61.1%; that for `O=c1[nH]c(=O)n(C2CC(O)C(CO)O2)cc1C(F)(F)F` (centres undefined) was -22.2% (active).
The value for `CCN1C(=O)CC(SC2CC(=O)N(CC)C2=O)C1=O` (centres undefined) was 79.9%; that for `COc1cc(C(=O)O/N=C(\N)Cc2cccc3ccccc23)cc(OC)c1OC` was -37.4% (active).
The value for `OCC1OC(n2cnc3c(NCc4ccco4)ncnc32)C(O)C1O` (centres undefined) was -26.3% (active); that for `COc1cc2c(cc1OC)C(=O)/C(=C/c1cc(-c3ccc4c(c3)OCO4)n[nH]1)C2` was -43.8% (active).
Regarding `O=C(c1ccccc1)c1ccc(O)c2ncccc12`, the growth was 19.8%.
The value for `Nc1nn2cc(-c3ccc(Cl)s3)nc2c2ccccc12` was 54.7%.
